Results from PubChem BioAssay (EPA / NIEHS).
Calls of active or inactive are those of the source. Rule for the calls: active = hit-call score of the fitted dose curve at least 0.9, where 1 is the maximum; inactive = score below 0.9.

Assays:
[1] = ATG_AP_1_CIS: Attagene CIS-FACTORIAL HepG2 Assay for human Activator Protein 1 (AP-1) (AID 2282931); conditions: HepG2 Attagene cis-factorial AP-1 reporter mRNA; actives raise or lower the signal
Method in brief: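 Readout is reporter transcript level from endogenous transcription factor activity, quantified by RT-PCR with fluorescent primer extension and capillary electrophoresis. Transiently transfected HepG2 cells, 24 h exposure. Curves fitted both directions versus DMSO.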

[2] = ATG_AP_2_CIS: Attagene CIS-FACTORIAL HepG2 Assay for human Activator Protein 2 (AP-2) (AID 2282932); conditions: HepG2 AP-2 cis-reporter, Attagene transcription factor profiling; actives raise or lower the signal
Method in brief: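 HepG2, transient MRTU transfection, cis-regulated reporters; 24 h compound exposure; RNA isolated, RT-PCR, 6-FAM labelling, HpaI digest, CE fluorescence. DMSO = negative control/baseline, bidirectional fit.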

[3] = ATG_BRE_CIS: Attagene CIS-FACTORIAL HepG2 Assay for human Bone Morphogenetic Protein (BMP) Response Element (BRE) (AID 2282933); conditions: HepG2 BMP response element reporter, Attagene transcription factor profiling; actives raise or lower the signal
Method in brief: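 HepG2 cells transiently transfected with multiplexed cis-element reporter units were dosed with chemical for 24 h. Reporter mRNA was measured by RT-PCR with fluorescent labelling, HpaI digestion and capillary electrophoresis; bidirectional fitting relative to DMSO.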

[4] = ATG_E_Box_CIS: Attagene CIS-FACTORIAL HepG2 Assay for human Enhancer Box (E-box) (AID 2282936); conditions: HepG2 E-box cis-reporter transcription, actives raise or lower the signal
Method in brief: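 Cells: HepG2 (human liver), transient MRTU transfection. Exposure 24 h. RNA → oligo(dT) RT → PCR → 6-FAM label → HpaI → CE. Activity fitted both directions relative to DMSO.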

[5] = ATG_M_61_CIS: Attagene CIS-FACTORIAL HepG2 Assay for M61 Transcription Factor (Internal Marker) (AID 2282937); conditions: HepG2 Attagene CIS-FACTORIAL M61 internal marker reporter; actives raise or lower the signal
Method in brief: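 Readout is reporter mRNA by RT-PCR, fluorescent primer extension and capillary electrophoresis, with gain or loss fitted relative to DMSO. Transfected HepG2 cells carrying endogenous-TF-driven cis reporters were exposed to chemicals for 24 hours.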

[6] = ATG_EGR_CIS: Attagene CIS-FACTORIAL HepG2 Assay for human Early Growth Response 1 (EGR1) (AID 2282938); conditions: HepG2 Attagene CIS-FACTORIAL EGR reporter mRNA; actives raise or lower the signal
Method in brief: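 After 24 h compound exposure, RNA from reporter-transfected HepG2 cells was reverse-transcribed, PCR-amplified, fluorescently labelled and resolved by capillary electrophoresis. EGR1 reporter transcript changes, up or down, were fitted against DMSO, reflecting endogenous transcription-factor activity.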

[7] = ATG_M_19_CIS: Attagene CIS-FACTORIAL HepG2 Assay for M19 Transcription Factor (Internal Marker) (AID 2282939); conditions: HepG2 Attagene CIS-FACTORIAL M19 internal marker reporter; actives raise or lower the signal
Method in brief: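 HepG2 cells transiently transfected with cis-regulated multiple reporter transcription units were dosed for 24 h; reporter mRNA was quantified by RT-PCR, 6-FAM primer-extension labelling, HpaI digestion and capillary electrophoresis, with bidirectional fitting against DMSO baseline.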

[8] = ATG_ERE_CIS: Attagene CIS-FACTORIAL HepG2 Assay for Estrogen Response Element (ERE) (AID 2282940); conditions: HepG2 ERE cis-reporter, Attagene RNA transcript; actives raise or lower the signal
Method in brief: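 HepG2 cells transiently transfected with cis-promoter-driven multiplexed reporter transcription units report endogenous TF activity. After 24 h compound exposure, reporter mRNA is quantified by RT-PCR with capillary electrophoresis fluorescence; bidirectional fitting versus DMSO baseline.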

[9] = target: Transcription factor E2F1 (Homo sapiens) (UniProt Q01094); assay: ATG_E2F_CIS: Attagene CIS-FACTORIAL HepG2 Assay for human E2F Transcription Factor 1 (AID 2282935); conditions: HepG2 Attagene cis-reporter, E2F reporter RNA transcripts; actives raise or lower the signal
Method in brief: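 Cis-element reporter mRNA induction in transiently transfected HepG2, 24 h exposure. Activity fitted in both directions relative to DMSO negative control.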

Chain of Transcription factor E2F1 (Homo sapiens) (Q01094 whole entry, looked up): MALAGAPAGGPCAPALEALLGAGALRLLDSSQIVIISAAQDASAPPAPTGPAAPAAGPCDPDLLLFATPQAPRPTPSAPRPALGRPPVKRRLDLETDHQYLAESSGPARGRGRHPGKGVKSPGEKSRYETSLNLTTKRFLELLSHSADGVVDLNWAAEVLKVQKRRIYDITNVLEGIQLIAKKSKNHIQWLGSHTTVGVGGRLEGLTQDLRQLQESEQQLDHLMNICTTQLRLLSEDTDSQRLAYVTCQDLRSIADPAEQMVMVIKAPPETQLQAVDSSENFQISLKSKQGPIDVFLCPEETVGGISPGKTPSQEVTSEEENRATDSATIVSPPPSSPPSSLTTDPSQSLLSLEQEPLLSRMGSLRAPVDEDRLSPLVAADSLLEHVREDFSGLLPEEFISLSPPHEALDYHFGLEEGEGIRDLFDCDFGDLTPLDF

Row | SMILES | outcome [1] | outcome [2] | outcome [3] | outcome [4] | outcome [5] | outcome [6] | outcome [7] | outcome [8] | outcome [9] | AC50 [4] | AC50 [6] | AC50 [8] | AC50 [1] | AC50 [3] | AC50 [9] | AC50 [2]
1 | Cc1ccccc1C(=O)Nc1cccc(OC(C)C)c1 | inactive | inactive | inactive | inactive | inactive | inactive | inactive | inactive | – | – | – | – | – | – | – | –
2 | NC(=O)O | inactive | inactive | inactive | inactive | inactive | inactive | inactive | inactive | inactive | – | – | – | – | – | – | –
3 | Nc1cccc2ccccc12 | inactive | inactive | inactive | – | inactive | inactive | inactive | inactive | inactive | 32.1 µM (active) | – | – | – | – | – | –
4 | CN(CCCC(=O)c1cccnc1)N=O | inactive | inactive | inactive | inactive | inactive | inactive | inactive | inactive | inactive | – | – | – | – | – | – | –
5 | CCC1(c2ccc(N)cc2)CCC(=O)NC1=O (stereo not given) | inactive | inactive | inactive | inactive | inactive | inactive | inactive | inactive | inactive | – | – | – | – | – | – | –
6 | Nc1ccc(Cl)cc1C(=O)c1ccccc1 | inactive | inactive | inactive | inactive | inactive | – | inactive | inactive | – | – | 26.3 µM (active) | – | – | – | – | –
7 | CCCCOCCOC(C)=O | inactive | inactive | inactive | inactive | inactive | inactive | inactive | inactive | inactive | – | – | – | – | – | – | –
8 | ClC1=C(Cl)[C@]2(Cl)[C@H]3[C@H]([C@H]4C=C[C@H]3C4)[C@@]1(Cl)C2(Cl)Cl | inactive | inactive | inactive | inactive | inactive | inactive | inactive | – | inactive | – | – | 9.92 µM (active) | – | – | – | –
9 | OCc1ccco1 | inactive | inactive | inactive | inactive | inactive | inactive | inactive | inactive | inactive | – | – | – | – | – | – | –
10 | CCOP(=S)(OCC)Oc1nc(Cl)c(Cl)cc1Cl | – | inactive | – | inactive | inactive | inactive | inactive | – | – | – | – | 27.5 µM (active) | 46.2 µM (active) | 65.5 µM (active) | 48.6 µM (active) | –
11 | O=S(=O)(c1ccc(Cl)cc1)c1ccc(Cl)cc1 | – | inactive | inactive | inactive | inactive | inactive | inactive | inactive | – | – | – | – | 35.8 µM (active) | – | – | –
12 | Cc1cc(=O)[nH]o1 | inactive | inactive | inactive | inactive | inactive | inactive | inactive | inactive | – | – | – | – | – | – | – | –
13 | O=C(CCl)CCl | inactive | – | inactive | – | inactive | – | inactive | inactive | inactive | 30.1 µM (active) | 48.8 µM (active) | – | – | – | – | 33.4 µM (active)
14 | COc1ccc(C=O)cc1 | inactive | inactive | inactive | inactive | inactive | inactive | inactive | inactive | – | – | – | – | – | – | – | –
15 | CCCCP(CCCC)CCCC | inactive | inactive | inactive | inactive | inactive | inactive | inactive | – | inactive | – | – | 72.5 µM (active) | – | – | – | –
16 | O=C(NCO)NCO | inactive | inactive | inactive | inactive | inactive | inactive | inactive | – | inactive | – | – | 54.5 µM (active) | – | – | – | –
17 | CC(=O)c1cc(C(C)(C)C)cc2c1CCC2(C)C | – | – | inactive | inactive | inactive | – | inactive | inactive | – | – | 37.9 µM (active) | – | 70.4 µM (active) | – | 171 µM (active) | 161 µM (active)
18 | CCC(=O)c1ccccc1 | inactive | inactive | inactive | inactive | inactive | inactive | inactive | inactive | inactive | – | – | – | – | – | – | –
19 | CC1(C)CCC(Cc2ccc(Cl)cc2)C1(O)Cn1cncn1 (stereo not given) | – | inactive | – | inactive | inactive | inactive | inactive | – | inactive | – | – | 7.52 µM (active) | 33.4 µM (active) | 52.3 µM (active) | – | –
20 | C[C@H]1O[C@@H](O[C@H]2[C@@H](O)C[C@H](O[C@H]3[C@@H](O)C[C@H](O[C@H]4CC[C@@]5(C)[C@H](CC[C@@H]6[C@@H]5CC[C@]5(C)[C@@H](C7=CC(=O)OC7)CC[C@]65O)C4)O[C@@H]3C)O[C@@H]2C)C[C@H](O)[C@@H]1O | – | – | inactive | inactive | inactive | – | inactive | inactive | inactive | – | 0.65 µM (active) | – | 13.6 µM (active) | – | – | 0.141 µM (active)
21 | CCN(CC)C(=O)Cl | inactive | inactive | inactive | inactive | inactive | inactive | inactive | – | inactive | – | – | 27.7 µM (active) | – | – | – | –
22 | C=CC(=O)N(C)C | inactive | inactive | inactive | inactive | inactive | inactive | inactive | inactive | inactive | – | – | – | – | – | – | –
23 | Nc1cccc(Cl)c1 | inactive | inactive | inactive | inactive | inactive | inactive | inactive | inactive | – | – | – | – | – | – | – | –
24 | Nc1ccc(-c2ccc(N)c(Cl)c2)cc1Cl | inactive | inactive | inactive | inactive | inactive | inactive | inactive | – | inactive | – | – | 3.86 µM (active) | – | – | – | –
25 | CC1CN1P(=O)(N1CC1C)N1CC1C (stereo not given) | inactive | inactive | inactive | inactive | inactive | inactive | inactive | inactive | inactive | – | – | – | – | – | – | –
26 | C=CCc1ccc(OC)cc1 | inactive | inactive | inactive | inactive | inactive | inactive | inactive | – | – | – | – | – | – | – | – | –
27 | ClCCBr | inactive | inactive | inactive | inactive | inactive | inactive | inactive | inactive | inactive | – | – | – | – | – | – | –
